Data published in the supplement of paper PMC3842684.

tested on: P. falciparum NF54-pfs16-GFP early (I-III) stage gametocytes; assay: relative % inhibition of viable gametocyte number; higher = more gametocytocidal; details: 0.5 µM; stage: early (I-III) gametocyte; incubation 72 h
In short: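 Early-stage (I/IIa, day 2) or late-stage (day 8) NF54 pfs16-GFP gametocytes were isolated by magnet and plated in 384-well poly-D-lysine imaging plates at 10% parasitaemia and 0.1% haematocrit, with compound in duplicate at 5 or 0.5 µM. After 72 h at 37°C under 5% CO2 and 5% O2, MitoTracker Red was added overnight. Confocal imaging scored elongated GFP objects whose MitoTracker signal passed a cut-off as viable gametocytes. Relative inhibition was normalised against vehicle and positive-control wells on the same plate.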

Row | Compound | relative % inhibition [%]
1 | COc1ccc(Nc2nc(NN=Cc3ccc(O)cc3)nc(Nc3ccc([N+](=O)[O-])cc3)n2)cc1 | -0.568
2 | COc1cccc(C=Cc2nc(=O)c3ccccc3o2)c1OC | -6.76
3 | O=C(Nc1ccccc1O)c1ccc(Oc2cccc(C(=O)Nc3ccccc3O)c2)cc1 | 20.5
4 | COc1ccccc1N1C(=N)SC(=Cc2ccc(OCc3ccccc3F)cc2)C1=O | 2.18
5 | O=C(Nc1ccc(Cl)c(Cl)c1)Nc1ccc(Cl)c(Cl)c1 | 4.74
6 | C[n+]1c2ccccc2nc2ccc(NCCO)cc21 | 6.83
7 | COc1cc(SC)ccc1C(=O)N1CCCC(C)C1 (stereo not drawn) | -24.7
8 | O=c1nc(C=Cc2ccc(Br)cc2)oc2ccccc12 | 10.7
9 | COc1ccc2c(c1)OC(O)(C(F)(F)C(F)(F)F)CC2=O (stereo not drawn) | -12.9
10 | CCOC(=O)c1cn(CC)c2cc(N(C)CCc3ccc(OC)c(OC)c3)c(F)cc2c1=O | 38.6
11 | CCOc1cccc(C(=O)Nc2ccc(-c3nc4ccccc4[nH]3)cc2)c1 | 35.7
12 | CCOc1c(Cl)cc(CNCC(O)c2ccccc2)cc1OC (stereo not drawn) | -19.6
13 | O=C(Nc1cccc(C2=NCCN2)c1)Nc1cccc(C2=NCCN2)c1 | 9.97
14 | O=C(NCCCN1CCC(N2CCCCC2)CC1)C1=Cc2cc(Br)ccc2OC1 | 42.8
15 | Cc1ccc(CN2CCC(C(=O)Nc3ccc(-c4cc5ccccc5[nH]4)cc3)CC2)o1 | 9.97
16 | COc1ccc2c(c1OC)C(=O)N1c3ccccc3N=C(c3ccc(C)cc3)CC21 (stereo not drawn) | 11.7
17 | CCN(CC)S(=O)(=O)c1ccc(-c2csc(Nc3ccc(C)c(C)c3)n2)cc1 | 28
18 | CCOC(=O)c1cnc2ccc(OC)cc2c1Nc1ccc(N2CCN(C)CC2)cc1 | 53
